Measured values from PMC7862700, “An all-to-all approach to the identification of sequence-specific readers for epigenetic DNA modifications on cytosine”.

Key:
Assay in all cases: DAPPL (digital affinity profiling via proximity ligation, sequencing); 10 mM Tris-HCl pH 7.5, 50 mM NaCl, 1 mM DTT, 4% glycerol, room temperature, 30 min; GST-TFs on glutathione beads, 16-mer random dsDNA library, 0.1% formaldehyde crosslink after washing; high values mean tight binding
Settings in all cases: protein: recombinant; tags: N-terminal GST; dsDNA, one strand shown
FLI1 = molecular target: T1, FLI1 (Homo sapiens, UniProt Q01543 1-452)
T1 sequence: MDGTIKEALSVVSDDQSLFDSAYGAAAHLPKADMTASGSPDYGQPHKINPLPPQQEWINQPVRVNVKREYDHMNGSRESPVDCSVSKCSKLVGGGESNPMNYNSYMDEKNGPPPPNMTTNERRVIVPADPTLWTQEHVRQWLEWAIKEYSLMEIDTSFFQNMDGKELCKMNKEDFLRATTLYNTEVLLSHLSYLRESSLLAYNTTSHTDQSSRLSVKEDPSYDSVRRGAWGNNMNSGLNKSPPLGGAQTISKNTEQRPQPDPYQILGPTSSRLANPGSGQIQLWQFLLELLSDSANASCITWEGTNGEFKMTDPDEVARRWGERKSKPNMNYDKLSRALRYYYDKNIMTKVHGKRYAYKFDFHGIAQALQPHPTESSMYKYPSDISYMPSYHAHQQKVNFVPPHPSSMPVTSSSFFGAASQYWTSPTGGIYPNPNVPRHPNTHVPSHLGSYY
Procedure, shortened: (§1)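 Human transcription factors were made in yeast as GST fusions, captured on glutathione beads and barcoded with DNA. With a tag-only sample included, the pool was incubated with 200 nmole of a random double-stranded 16-mer DNA library in Tris/NaCl/DTT/glycerol buffer at room temperature for 30 min, then crosslinked with 0.1% formaldehyde after washing, ligated by proximity, amplified and sequenced. For binding signal, each hexamer's read frequency for a factor is divided by its frequency for the tag-only sample.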

ELK1 = molecular target: T2, ELK1 (Homo sapiens, UniProt P19419 1-428)
T2 sequence: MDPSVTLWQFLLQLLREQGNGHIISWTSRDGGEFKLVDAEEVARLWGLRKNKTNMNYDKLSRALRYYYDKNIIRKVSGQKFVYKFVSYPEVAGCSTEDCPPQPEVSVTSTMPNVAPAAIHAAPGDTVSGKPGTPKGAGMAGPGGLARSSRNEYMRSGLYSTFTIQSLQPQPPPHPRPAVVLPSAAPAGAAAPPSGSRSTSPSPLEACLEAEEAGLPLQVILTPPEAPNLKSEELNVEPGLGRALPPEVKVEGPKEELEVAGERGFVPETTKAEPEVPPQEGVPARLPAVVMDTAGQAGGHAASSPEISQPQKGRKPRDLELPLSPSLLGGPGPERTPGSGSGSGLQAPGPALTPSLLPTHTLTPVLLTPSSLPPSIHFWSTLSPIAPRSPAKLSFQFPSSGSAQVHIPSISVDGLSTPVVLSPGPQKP
Procedure, shortened: as §1

GABPA = molecular target: T3, GABPA (Homo sapiens, UniProt Q06546 1-454)
T3 sequence: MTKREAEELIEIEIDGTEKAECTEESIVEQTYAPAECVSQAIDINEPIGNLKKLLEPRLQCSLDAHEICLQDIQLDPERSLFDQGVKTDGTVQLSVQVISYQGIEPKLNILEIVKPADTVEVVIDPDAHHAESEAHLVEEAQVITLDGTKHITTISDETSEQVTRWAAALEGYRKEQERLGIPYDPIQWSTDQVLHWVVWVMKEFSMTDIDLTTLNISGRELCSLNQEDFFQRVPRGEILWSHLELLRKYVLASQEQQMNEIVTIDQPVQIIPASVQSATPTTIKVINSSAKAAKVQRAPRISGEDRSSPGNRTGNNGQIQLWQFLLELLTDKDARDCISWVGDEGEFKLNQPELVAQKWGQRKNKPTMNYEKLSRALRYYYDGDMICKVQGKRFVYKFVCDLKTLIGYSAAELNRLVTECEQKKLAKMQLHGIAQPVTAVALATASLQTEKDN
Procedure, shortened: as §1

ERG = molecular target: T4, ERG (Homo sapiens, UniProt P11308 1-479)
T4 sequence: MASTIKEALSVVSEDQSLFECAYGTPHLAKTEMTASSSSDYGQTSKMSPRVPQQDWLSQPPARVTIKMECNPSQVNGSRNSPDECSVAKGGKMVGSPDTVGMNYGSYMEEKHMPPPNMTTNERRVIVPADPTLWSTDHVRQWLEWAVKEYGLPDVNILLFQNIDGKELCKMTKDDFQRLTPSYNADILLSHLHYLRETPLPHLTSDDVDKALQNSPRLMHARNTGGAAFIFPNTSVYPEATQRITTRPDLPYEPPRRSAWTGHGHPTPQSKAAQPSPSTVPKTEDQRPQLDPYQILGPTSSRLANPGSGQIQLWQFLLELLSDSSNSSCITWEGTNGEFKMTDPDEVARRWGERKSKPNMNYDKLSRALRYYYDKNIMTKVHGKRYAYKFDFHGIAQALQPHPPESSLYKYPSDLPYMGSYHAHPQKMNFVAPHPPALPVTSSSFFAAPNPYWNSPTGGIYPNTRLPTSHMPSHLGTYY
Procedure, shortened: as §1

ELF1 = ELF1 (Homo sapiens, UniProt P32519 1-619)
Sequence of ELF1 (P32519 whole entry): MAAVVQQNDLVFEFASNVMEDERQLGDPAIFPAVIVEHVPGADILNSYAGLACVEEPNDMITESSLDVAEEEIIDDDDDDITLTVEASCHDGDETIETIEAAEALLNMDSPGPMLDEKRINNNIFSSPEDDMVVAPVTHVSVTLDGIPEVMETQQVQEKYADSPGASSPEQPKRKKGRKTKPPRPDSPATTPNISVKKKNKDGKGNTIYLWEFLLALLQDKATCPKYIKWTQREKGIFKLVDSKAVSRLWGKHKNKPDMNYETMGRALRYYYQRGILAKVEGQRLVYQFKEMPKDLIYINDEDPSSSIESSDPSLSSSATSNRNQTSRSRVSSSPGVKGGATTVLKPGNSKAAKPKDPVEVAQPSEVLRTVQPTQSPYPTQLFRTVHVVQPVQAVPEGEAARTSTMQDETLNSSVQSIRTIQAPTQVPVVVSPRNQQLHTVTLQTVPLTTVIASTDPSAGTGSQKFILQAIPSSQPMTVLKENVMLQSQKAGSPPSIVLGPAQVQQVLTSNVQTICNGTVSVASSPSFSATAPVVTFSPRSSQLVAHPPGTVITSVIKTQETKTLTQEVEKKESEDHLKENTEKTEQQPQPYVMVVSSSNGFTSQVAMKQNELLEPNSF
Procedure, shortened: as §1

EHF = molecular target: T5, EHF (Homo sapiens, UniProt Q9NZC4 1-300)
T5 sequence: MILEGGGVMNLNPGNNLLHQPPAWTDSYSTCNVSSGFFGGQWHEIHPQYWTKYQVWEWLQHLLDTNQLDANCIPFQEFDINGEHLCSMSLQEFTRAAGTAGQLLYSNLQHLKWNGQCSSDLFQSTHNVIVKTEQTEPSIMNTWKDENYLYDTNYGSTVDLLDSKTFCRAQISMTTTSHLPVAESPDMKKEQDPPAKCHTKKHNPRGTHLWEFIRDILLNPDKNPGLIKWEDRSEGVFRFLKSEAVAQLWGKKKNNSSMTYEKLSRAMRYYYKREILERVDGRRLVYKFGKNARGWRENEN
Procedure, shortened: as §1

SPIB = SPIB (Homo sapiens, UniProt Q01892 1-262)
Sequence of SPIB (Q01892 whole entry): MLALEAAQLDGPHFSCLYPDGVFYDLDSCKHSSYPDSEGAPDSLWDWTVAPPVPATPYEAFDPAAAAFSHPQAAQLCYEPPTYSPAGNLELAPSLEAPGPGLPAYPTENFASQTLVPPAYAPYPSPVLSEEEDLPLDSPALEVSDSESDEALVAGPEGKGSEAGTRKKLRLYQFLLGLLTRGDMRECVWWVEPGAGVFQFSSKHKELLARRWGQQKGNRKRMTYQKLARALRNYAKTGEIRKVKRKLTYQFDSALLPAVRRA
Procedure, shortened: as §1

ELK3 = molecular target: T6, ELK3 (Homo sapiens, UniProt P41970 1-407)
T6 sequence: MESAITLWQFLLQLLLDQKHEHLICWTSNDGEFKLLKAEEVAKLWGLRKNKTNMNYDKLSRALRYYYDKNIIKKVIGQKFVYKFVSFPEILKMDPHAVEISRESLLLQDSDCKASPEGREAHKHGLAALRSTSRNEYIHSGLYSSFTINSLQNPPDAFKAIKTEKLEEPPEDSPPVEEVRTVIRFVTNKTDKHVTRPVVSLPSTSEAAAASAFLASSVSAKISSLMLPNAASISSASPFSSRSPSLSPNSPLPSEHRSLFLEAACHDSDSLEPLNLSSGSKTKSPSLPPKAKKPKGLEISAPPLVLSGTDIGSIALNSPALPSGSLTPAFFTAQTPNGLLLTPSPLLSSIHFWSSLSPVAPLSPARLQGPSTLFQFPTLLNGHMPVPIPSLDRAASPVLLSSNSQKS
Procedure, shortened: as §1

SPI1 = SPI1 (Homo sapiens, UniProt P17947 1-270)
Procedure, shortened: as §1

| Sequence | binding signal (FLI1) | binding signal (ELK1) | binding signal (GABPA) | binding signal (ERG) | binding signal (ELF1) | binding signal (EHF) | binding signal (SPIB) | binding signal (ELK3) | binding signal (SPI1) |
| --- | --- | --- | --- | --- | --- | --- | --- | --- | --- |
| TCGCGC | 1.08 fold enrichment (6-mer frequency, TF over GST control) | 1.04 fold enrichment (6-mer frequency, TF over GST control) | 1.18 fold enrichment (6-mer frequency, TF over GST control) | 1.08 fold enrichment (6-mer frequency, TF over GST control) | 1.07 fold enrichment (6-mer frequency, TF over GST control) | 1.13 fold enrichment (6-mer frequency, TF over GST control) | 1.08 fold enrichment (6-mer frequency, TF over GST control) | 1.03 fold enrichment (6-mer frequency, TF over GST control) | – |
| GATGGT | 1.25 fold enrichment (6-mer frequency, TF over GST control) | 1.16 fold enrichment (6-mer frequency, TF over GST control) | 1.16 fold enrichment (6-mer frequency, TF over GST control) | 1.23 fold enrichment (6-mer frequency, TF over GST control) | 1.14 fold enrichment (6-mer frequency, TF over GST control) | 1.06 fold enrichment (6-mer frequency, TF over GST control) | 1.19 fold enrichment (6-mer frequency, TF over GST control) | 1.17 fold enrichment (6-mer frequency, TF over GST control) | – |
| ACACCC | 1.18 fold enrichment (6-mer frequency, TF over GST control) | 1.16 fold enrichment (6-mer frequency, TF over GST control) | 1.16 fold enrichment (6-mer frequency, TF over GST control) | 1.11 fold enrichment (6-mer frequency, TF over GST control) | 1.09 fold enrichment (6-mer frequency, TF over GST control) | 1.11 fold enrichment (6-mer frequency, TF over GST control) | 1.17 fold enrichment (6-mer frequency, TF over GST control) | 1.08 fold enrichment (6-mer frequency, TF over GST control) | – |
| TGACTG | 1.13 fold enrichment (6-mer frequency, TF over GST control) | 1.09 fold enrichment (6-mer frequency, TF over GST control) | 1.16 fold enrichment (6-mer frequency, TF over GST control) | 1.01 fold enrichment (6-mer frequency, TF over GST control) | 1.05 fold enrichment (6-mer frequency, TF over GST control) | – | 1.11 fold enrichment (6-mer frequency, TF over GST control) | – | 1.1 fold enrichment (6-mer frequency, TF over GST control) |
| CAGATG | 1.05 fold enrichment (6-mer frequency, TF over GST control) | 1.09 fold enrichment (6-mer frequency, TF over GST control) | 1.04 fold enrichment (6-mer frequency, TF over GST control) | 1.09 fold enrichment (6-mer frequency, TF over GST control) | 1.08 fold enrichment (6-mer frequency, TF over GST control) | – | – | – | 1 fold enrichment (6-mer frequency, TF over GST control) |
| GCGCCC | 1.07 fold enrichment (6-mer frequency, TF over GST control) | 1.1 fold enrichment (6-mer frequency, TF over GST control) | 1.11 fold enrichment (6-mer frequency, TF over GST control) | 1.13 fold enrichment (6-mer frequency, TF over GST control) | 1.11 fold enrichment (6-mer frequency, TF over GST control) | 1.03 fold enrichment (6-mer frequency, TF over GST control) | 1.09 fold enrichment (6-mer frequency, TF over GST control) | 1.18 fold enrichment (6-mer frequency, TF over GST control) | – |
| TGTGTT | 1.19 fold enrichment (6-mer frequency, TF over GST control) | 1.1 fold enrichment (6-mer frequency, TF over GST control) | 1.06 fold enrichment (6-mer frequency, TF over GST control) | 1.03 fold enrichment (6-mer frequency, TF over GST control) | 1.03 fold enrichment (6-mer frequency, TF over GST control) | 1.09 fold enrichment (6-mer frequency, TF over GST control) | – | 1.26 fold enrichment (6-mer frequency, TF over GST control) | – |
| CACCGA | 1.01 fold enrichment (6-mer frequency, TF over GST control) | 1.01 fold enrichment (6-mer frequency, TF over GST control) | 1.08 fold enrichment (6-mer frequency, TF over GST control) | 1.08 fold enrichment (6-mer frequency, TF over GST control) | 1.11 fold enrichment (6-mer frequency, TF over GST control) | 1.08 fold enrichment (6-mer frequency, TF over GST control) | – | 1 fold enrichment (6-mer frequency, TF over GST control) | – |
| GATATT | 1.11 fold enrichment (6-mer frequency, TF over GST control) | 1.17 fold enrichment (6-mer frequency, TF over GST control) | 1.06 fold enrichment (6-mer frequency, TF over GST control) | 1.12 fold enrichment (6-mer frequency, TF over GST control) | 1.13 fold enrichment (6-mer frequency, TF over GST control) | 1.12 fold enrichment (6-mer frequency, TF over GST control) | 1.13 fold enrichment (6-mer frequency, TF over GST control) | 1 fold enrichment (6-mer frequency, TF over GST control) | – |
| CTATGT | 1.11 fold enrichment (6-mer frequency, TF over GST control) | 1.11 fold enrichment (6-mer frequency, TF over GST control) | 1.22 fold enrichment (6-mer frequency, TF over GST control) | – | 1.09 fold enrichment (6-mer frequency, TF over GST control) | 1.03 fold enrichment (6-mer frequency, TF over GST control) | 1.15 fold enrichment (6-mer frequency, TF over GST control) | – | 1.04 fold enrichment (6-mer frequency, TF over GST control) |
